For 39 molecules, outcome results are on record in PubChem BioAssay AID720597 (Broad Institute, 2013).

Entries with a potency or affinity are not part of this list. Active and inactive are the calls of the source.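 Rule for the calls: active = fitted half-maximal dose no more than twice the top valid tested dose, for compounds that lower signal; inconclusive = fit invalid, or curve flat with activity between -70 and -30; inactive = potency past limit, curve flat within ±30, or signal increasing.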

The assay deals with NAD-dependent protein deacylase sirtuin-5, mitochondrial (Homo sapiens) (UniProt Q9NXA8). Kind of assay: SIRT5 deacylase inhibitors, dose response, biochemical, fluorescence imaging, cherry-pick, set 6 (AID 720597).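 Note: lower AMC signal can also come from blocking the trypsin step.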 To be noted: Purified SirT5, succinyl-peptide-AMC/trypsin fluorescence; series mostly up to 15 µM.
NAD-dependent protein deacylase sirtuin-5, mitochondrial (Homo sapiens), sequence (Q9NXA8 whole entry, looked up): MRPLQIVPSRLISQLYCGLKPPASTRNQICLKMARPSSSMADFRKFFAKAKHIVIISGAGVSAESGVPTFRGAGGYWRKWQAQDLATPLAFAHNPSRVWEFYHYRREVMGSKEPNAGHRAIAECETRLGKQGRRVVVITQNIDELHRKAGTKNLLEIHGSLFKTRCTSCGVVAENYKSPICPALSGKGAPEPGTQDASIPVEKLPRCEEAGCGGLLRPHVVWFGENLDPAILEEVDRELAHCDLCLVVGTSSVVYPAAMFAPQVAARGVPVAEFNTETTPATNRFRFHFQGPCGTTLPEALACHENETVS
With `C[C@@H]1CN([C@@H](C)CO)C(=O)Cc2cc(NC(=O)Nc3ccc4c(c3)OCO4)ccc2O[C@@H]1CN(C)CC1CCCCC1`, the molecule was called inactive.
With `COc1ccc(S(=O)(=O)Nc2ccc3c(c2)C(=O)N([C@@H](C)CO)C[C@@H](C)[C@@H](CN(C)S(=O)(=O)c2cccs2)OCCCC[C@H](C)O3)cc1`, the molecule was called inactive.
Take `C[C@H]1CN([C@@H](C)CO)C(=O)c2cc(NC(=O)Nc3ccc(C(F)(F)F)cc3)ccc2O[C@H]1CN(C)S(=O)(=O)c1ccc(Cl)cc1`: the molecule was classed as inactive.
`C[C@H]1CN([C@@H](C)CO)C(=O)c2cc(NC(=O)CCCCCC(=O)Nc3ccccc3N)ccc2O[C@H]1CN(C)Cc1ccc(Cl)c(Cl)c1`: the call was inactive.
Turning to `Cc1ccc(S(=O)(=O)N(C)C[C@H]2OCCCC[C@H](C)Oc3ccc(NS(=O)(=O)c4ccc(F)cc4)cc3C(=O)N([C@H](C)CO)C[C@@H]2C)cc1`, the molecule was called inactive.
Under `Cc1ccc(S(=O)(=O)N(C)C[C@H]2OCCCC[C@@H](C)Oc3ccc(NS(=O)(=O)c4ccc(F)cc4)cc3C(=O)N([C@@H](C)CO)C[C@H]2C)cc1` stands “inactive”.
On to `COc1cccc(S(=O)(=O)N(C)C[C@@H]2Oc3cc(C4=CCCC4)ccc3S(=O)(=O)N([C@H](C)CO)C[C@H]2C)c1`, for which the call was inactive.
For the molecule `Cc1noc(C)c1S(=O)(=O)N(C)C[C@@H]1OCCCC[C@@H](C)Oc2ccc(NC(=O)Nc3cccc4ccccc34)cc2C(=O)N([C@H](C)CO)C[C@@H]1C`, the result was inactive.
In the case of `C[C@H]1CN([C@@H](C)CO)S(=O)(=O)c2ccc(C#CC3CCCC3)cc2O[C@@H]1CN(C)C(=O)Nc1cc(F)ccc1F`, the outcome was inactive.
Under `COc1ccc(S(=O)(=O)N[C@H]2C=C[C@@H](CC(=O)NCCc3ccncc3)O[C@H]2CO)cc1` stands “inactive”; under `O=S(=O)(NC[C@@H]1CC[C@H]2[C@H](CN2Cc2cccc(-c3ccccn3)c2)O1)c1ccccc1`, “inactive”; under `COc1ccc(S(=O)(=O)Nc2ccc3c(c2)C(=O)N([C@@H](C)CO)C[C@@H](C)[C@H](CN(C)Cc2ccc(C(F)(F)F)cc2)OCCCC[C@H](C)O3)cc1`, “inactive”.
Under `COc1cccc(NC(=O)N2CC(=O)N3[C@H](C2)[C@H](c2ccc(C#CCC4CCCC4)cc2)[C@@H]3CO)c1` stands “inactive”.
Consider `C[C@@H]1CN([C@H](C)CO)C(=O)c2cc(-c3cccc(F)c3)cnc2O[C@@H]1CN(C)C`, for which the molecule was called inactive.
For the molecule `C[C@H]1CN([C@@H](C)CO)S(=O)(=O)c2ccc(/C=C/c3ccccc3)cc2O[C@H]1CN(C)C(=O)NC1CCCC1`, the molecule was classed as inactive.
Consider `CCCC(=O)Nc1ccc2c(c1)OC[C@@H](C)N(Cc1ccccc1)C[C@H](C)[C@@H](OC)CN(C)C2=O`, for which the molecule was called inactive.
Regarding `C[C@H]1CN([C@@H](C)CO)S(=O)(=O)c2ccc(-c3cccc(F)c3)cc2O[C@H]1CN(C)S(=O)(=O)c1ccc(F)cc1`, the outcome was inactive.
Under `C[C@@H]1CCCCO[C@H](CN(C)S(=O)(=O)c2ccc(Cl)cc2)[C@H](C)CN([C@@H](C)CO)C(=O)c2cc(N(C)C)ccc2O1` stands “inactive”; under `COc1ccc(S(=O)(=O)N2CCCCN3[C@H](CO)[C@@H](c4ccc(C#CC5CC5)cc4)[C@@H]3C2)cc1`, “inactive”.
`C[C@@H]1CN([C@H](C)CO)C(=O)c2cc(C#CCN(C)C)cnc2O[C@@H]1CN(C)Cc1ccncc1`: the outcome was inactive.
`COc1ccc(C#Cc2ccc([C@H]3[C@@H](CO)N4C(=O)CN(C(=O)c5cccnc5)C[C@@H]34)cc2)cc1`: the molecule was called inactive.
On to `O=C(CN1CCOCC1)N1CCCCN2[C@H](C1)[C@H](c1ccc(-c3ccccc3)cc1)[C@@H]2CO`, for which the molecule was classed as inactive.
Under `COc1ccc(S(=O)(=O)Nc2ccc3c(c2)CC(=O)N([C@@H](C)CO)C[C@H](C)[C@H](CN(C)Cc2ccc(C(F)(F)F)cc2)O3)cc1` stands “inactive”; under `C[C@H](CO)N1C[C@H](C)[C@@H](CN(C)C(=O)C2CCOCC2)Oc2ncc(-c3ccccc3)cc2C1=O`, “inactive”.
As for `C[C@H]1CN([C@@H](C)CO)C(=O)c2c(c3ccccc3n2C)-c2ccccc2CO[C@H]1CN(C)S(=O)(=O)c1ccc(F)cc1`, the result was inactive.
As for `C[C@H]1CN([C@@H](C)CO)S(=O)(=O)c2ccc(C#Cc3ccc(F)cc3)cc2O[C@@H]1CN(C)S(=O)(=O)c1ccc(F)cc1`, the outcome was inactive.
On to `COc1ccc(S(=O)(=O)Nc2ccc3c(c2)C(=O)N([C@@H](C)CO)C[C@H](C)[C@@H](CN(C)S(=O)(=O)c2ccccc2)OCCCC[C@@H](C)O3)cc1`, for which the call was inactive.
Under `Cc1ccc(S(=O)(=O)Nc2ccc3c(c2)C(=O)N([C@@H](C)CO)C[C@H](C)[C@H](CN(C)S(=O)(=O)c2ccccc2)OCCCC[C@@H](C)O3)cc1` stands “inactive”; under `CC(C)CC#Cc1ccc2c(c1)O[C@H](CN(C)C(=O)C1CCCCC1)[C@H](C)CN([C@@H](C)CO)S2(=O)=O`, “inactive”; under `CCCN(C)C[C@@H]1Oc2cc(-c3ccccc3OC)ccc2S(=O)(=O)N([C@H](C)CO)C[C@@H]1C`, “inactive”.
For the molecule `COc1cccc(S(=O)(=O)N(C)C[C@@H]2Oc3cc(C4=CCCCC4)ccc3S(=O)(=O)N([C@@H](C)CO)C[C@@H]2C)c1`, the outcome was inactive.
For `COCC#Cc1cnc2c(c1)C(=O)N([C@@H](C)CO)C[C@@H](C)[C@@H](CN(C)C(=O)c1ccc(F)cc1)O2`, the result was inactive.
For `COc1ccc(NC(=O)Nc2ccc3c(c2)C(=O)N([C@H](C)CO)C[C@@H](C)[C@@H](CN(C)Cc2ccc(C(F)(F)F)cc2)O3)cc1`, the outcome was inactive.
In the case of `CC(C)NC(=O)Nc1ccc2c(c1)C(=O)N([C@H](C)CO)C[C@H](C)[C@H](CN(C)C(=O)Cc1ccccc1)OCCCC[C@H](C)O2`, the call was inactive.
Under `O=C(NCC[C@H]1CC[C@@H](NC(=O)Nc2cc(F)ccc2F)[C@H](CO)O1)Nc1ccc(F)cc1` stands “inactive”.
With `COc1ccc(S(=O)(=O)N(C)C[C@@H]2OCCCC[C@H](C)Oc3ccc(NS(=O)(=O)c4ccc(F)cc4)cc3C(=O)N([C@@H](C)CO)C[C@@H]2C)cc1`, the molecule was classed as inactive.
For `Cc1ccc(S(=O)(=O)N(C)C[C@H]2OCCCC[C@H](C)Oc3ccc(NS(=O)(=O)c4ccccc4)cc3C(=O)N([C@@H](C)CO)C[C@H]2C)cc1`, the molecule was called inactive.
In the case of `COc1ccccc1-c1ccc2n(c1=O)C[C@@H]1[C@@H](CO)[C@H](C(=O)N3CCCCC3)[C@H]2N1CC1CC1`, the call was inactive.
Under `C[C@H](CO)N1C[C@H](C)[C@H](CN(C)C(=O)Nc2ccc(F)cc2)Oc2cc(/C=C/c3ccccc3)ccc2S1(=O)=O` stands “inactive”.
